Measured values from PubChem BioAssay AID1558 (National Center for Advancing Translational Sciences (NCATS), 2009).
Records with an inconclusive call do not appear. Active and inactive are the calls of the source. Calls come from the whole dose curve; as a rule, active = well fitted inhibition curve with a large enough effect; inconclusive = small, poorly fitted or top-dose-only effect; inactive = flat fitted curve, though single readings scatter.

These compounds were tested against Microtubule-associated protein tau (Homo sapiens) (UniProt P10636) (assay: Confirmation Concentration-Response Assay for Inhibitors of Tau Fibril Formation, Thioflavin T Binding). Details: recombinant tau K18 P301L heparin fibrillization, ThT fluorescence; series mostly up to 100 µM.
Summary of the method: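 Heparin (20 uM final) induced fibrillization of human tau K18 P301L (15 uM unlabeled plus 0.24 uM Alexa 594-labeled, final) in 100 mM sodium acetate pH 7 with compound, 6 hr at 37 C. ThT (30 uM final) added, read after 1 hr (ex 450, em 510 nm).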

Microtubule-associated protein tau (Homo sapiens), sequence (P10636 561-689 P618L limits assumed): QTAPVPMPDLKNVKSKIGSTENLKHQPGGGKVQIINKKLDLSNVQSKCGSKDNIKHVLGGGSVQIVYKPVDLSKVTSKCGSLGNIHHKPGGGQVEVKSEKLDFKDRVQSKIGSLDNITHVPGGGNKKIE

Potency, inactive:
N#Cc1cccc(NC(=O)c2ccc3c(c2)N(Cc2cccc(Cl)c2)C(=O)c2ccccc2S3(=O)=O)c1
CCn1nccc1C(=O)Nc1cc(Cl)cc(Cl)c1
Cc1ccc(N(C)S(=O)(=O)c2nnc(NC(=O)C3CCCCC3)s2)cc1
O=C(Cc1ccccc1)Nc1sc2c(c1C(=O)Nc1ccc(Br)cc1)CCCC2
COc1ccc2oc(-c3ccc(NC(=O)c4ccc(N5CCOCC5)c([N+](=O)[O-])c4)cc3)nc2c1
COc1ccc(CNC(=O)Cn2nc(C)n3cccc3c2=O)cc1
O=S(=O)(c1ccc(NC(=S)N/N=C/c2ccc(N3CCOCC3)cc2)cc1)N1CCOCC1
COc1c(Cl)cccc1NC(=O)c1c(NC(=O)Cc2ccccc2)sc2c1CCCC2

Potency, active:
CC(=O)Nc1nc(C)c(-c2csc(Nc3cccc([N+](=O)[O-])c3)n2)s1 3.55 µM
O=C(NCCCO)Nc1ccc2nc(-c3ccco3)c(-c3ccco3)nc2c1 3.16 µM
S=C1Cc2ccccc2N1 0.631 µM
CCN(CC)c1ccc2oc(=O)c(C)nc2c1 10 µM
CN(c1ccccc1)S(=O)(=O)c1nnc(NC(=O)C2CCCCC2)s1 22.4 µM
Cc1cccc(NC(=O)c2c(NC(=O)c3ccccc3)sc3c2CCCC3)c1 7.94 µM
CCOC(=O)c1nn(-c2ccc(Cl)cc2)c(=O)c2c(N)scc12 2.24 µM
Nc1cc(-c2ccncc2)c[nH]c1=O 10 µM
CN(C(=S)Nc1cccnc1)c1ccc(O)cc1 10 µM
